Results filed as inconclusive are left out. The source made the active and inactive calls. Unless noted, calls come from the whole dose curve; as a rule, active = well fitted curve in the direction sought with a large enough effect in the repeat runs; inconclusive = weak or mixed curves; inactive = no such curve, though single readings can be large; an effect the other way counts as inactive or inconclusive.
Assays:
[1] = qHTS assay to identify small molecule agonists of the RXR signaling pathway - cell viability counter screen (AID 1159529); note: nearly all actives have a fitted effect of over 50% in size; note: potency is the fitted concentration of half-maximal effect
Method in brief: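 Tox21 10K compounds were tested for cytotoxicity against GeneBLAzer RXR-alpha HEK 293T cells grown in 2% charcoal-stripped FBS. Exposure lasted 16 hr at 37 C, 5% CO2; viability read by CellTiter-Glo luminescence.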

[2] = qHTS assay to identify small molecule antagonists of the retinoic acid receptor (RAR) signaling pathway (AID 1159552; note: nearly all actives have a fitted effect of over 50% in size; note: potency is the fitted concentration of half-maximal effect)
Method in brief: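 Overnight-plated C3RL4 reporter cells get compound, then retinol to 1 uM final; plates sit 6 hr at 37 C, 5% CO2. A luciferase reagent is added and light output recorded after 30 min at room temperature.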

[3] = qHTS assay to identify small molecule antagonists of the estrogen related receptor (ERR) signaling pathway (AID 1224819;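 note: luminescence from an ERR-driven luciferase reporter measured with One-Glo reagent; series mostly up to about 46 µM; nearly all actives have a fitted effect of over 50% in size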)
Method in brief: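 LOPAC library screened for antagonism as reduced One-Glo luminescence in ERR reporter cells (2,000/well). Compounds were added after 6 h pre-incubation and left 18 h at 37C; reading followed a 30 min room-temperature reagent step.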

[4] = qHTS assay to identify small molecule agonists of the estrogen related receptor (ERR) signaling pathway (AID 1224820)
Method in brief: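 ERR reporter cell line (from NTP), 2,000 cells/well, incubated 6 h before compound addition, then 18 h at 37 C. Luminescence measured 30 min after One-Glo reagent at room temperature.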

[5] = qHTS assay to identify small molecule antagonists of the estrogen related receptor signaling pathway with the pleiotropic PPARgamma coactivator (PGC) cell viability counter screen (AID 1224822;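 note: series mostly up to about 46 µM; viability read after 17.5 h compound exposure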)
Method in brief: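 qHTS format, DMSO compound stocks pin-transferred onto PGC/ERR cells 6 h after plating; 17.5 h exposure at 37 C, then CellTiter-Fluor fluorescence.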

[6] = qHTS assay to identify small molecule agonists of the estrogen related receptor signaling pathway with the pleiotropic PPARgamma coactivator (PGC) (AID 1224823)
Method in brief: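 PGC/ERR reporter cells seeded 6 h, then exposed to compounds (23 nL in DMSO) for 18 h at 37 C. One-Glo luciferase luminescence read after 30 min at room temperature.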

[7] = qHTS assay to identify small molecule antagonists of the estrogen related receptor (ERR) signaling pathway from Tox21 library - cell viability counter screen (AID 1224834); note: nearly all actives have a fitted effect of over 30% in size; note: potency is the fitted concentration of half-maximal effect
Method in brief: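 Viability readout (CellTiter-Fluor fluorescence, 30 min at 37 C) multiplexed with the ERR assay; cells treated 17.5 h at 37 C with compounds delivered in DMSO.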

[8] = molecular target: Luciferin 4-monooxygenase (Photinus pyralis) (UniProt P08659); test: qHTS assay to identify small molecule inhibitors of firefly luciferase (AID 1224835); note: nearly all actives have a fitted effect of over 25% in size; note: potency is the fitted concentration of half-maximal effect
Method in brief: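 Biochemical qHTS: compounds run as interplate titrations against purified firefly enzyme, with D-luciferin and ATP each at its KM concentration. Light output recorded by CCD imaging.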

[9] = qHTS assay to identify small molecule agonists of the constitutive androstane receptor (CAR) signaling pathway - cell viability counter screen (AID 1224836); note: series mostly up to about 92 µM; nearly all actives have a fitted effect of over 45% in size
Method in brief: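 Fluorescence from CellTiter-Fluor indicates live cells after 23 h exposure. The human hepatoma line expresses hCAR and a CYP2B6-2.2kb reporter. Incubation medium contains 0.75 uM PK11195 (final).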

[10] = qHTS assay to identify small molecule antagonists of the constitutive androstane receptor (CAR) signaling pathway - cell viability counter screen (AID 1224837); note: series mostly up to about 92 µM; nearly all actives have a fitted effect of over 45% in size
Method in brief: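 Fluorescence from CellTiter-Fluor served as the viability signal. Human hepatoma HepG2 cells stably bearing hCAR and CYP2B6-2.2kb received compound plus CITCO (50 nM final) for 23 hr.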

[11] = qHTS assay to identify small molecule antagonists of the estrogen related receptor signaling pathway with the pleiotropic PPARgamma coactivator (PGC) from Tox21 10K library - cell viability counter screen (AID 1224840; active = well fitted cell-killing curve with a large enough effect in the repeat runs, not every such curve was filed as active; note: nearly all actives have a fitted effect of over 40% in size; note: potency is the fitted concentration of half-maximal effect)
Method in brief: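 Compounds in DMSO, alongside positive and negative controls, were pinned onto PGC/ERR cells (2,000 per well). Exposure lasted 17.5 hours at 37 C, followed by a 30-minute CellTiter-Fluor incubation and fluorescence reading.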

[12] = qHTS assay to identify small molecule agonists of the estrogen related receptor signaling pathway with the pleiotropic PPARgamma coactivator (PGC) from Tox21 10K library (AID 1224842); note: nearly all actives have a fitted effect of over 15% in size; note: potency is the fitted concentration of half-maximal effect
Method in brief: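 PGC/ERR reporter cell line, 2,000 cells per well, incubated 6 h at 37 C before 23 nL compound in DMSO was added. After 18 h at 37 C, One-Glo luminescence read following 30 min at room temperature.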

[13] = molecular target: Thyrotropin receptor (Homo sapiens) (UniProt P16473); test: qHTS assay to identify small molecule agonists of the thyroid stimulating hormone receptor (TSHR) signaling pathway (AID 1224843; calls by dose curve; note: nearly all actives have a fitted effect of over 45% in size; note: potency is the fitted concentration of half-maximal effect)
Method in brief: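 TSHR-HEK293 cells in agonist mode, 30 min room-temperature step, then cAMP measured by competitive HTRF (cAMP-d2 with anti-cAMP cryptate) after 1 h at room temperature. Tested at 15 concentrations in triplicate.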

[14] = qHTS assay to identify small molecule agonists of the hypoxia (HIF-1) signaling pathway - cell viability counter screen (AID 1224844; calls by dose curve; note: nearly all actives have a fitted effect of over 50% in size; note: potency is the fitted concentration of half-maximal effect)
Method in brief: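 Luminescent ATP content (CellTiter-Glo, 30 min, room temperature) served as the viability measure in HRE-bla ME-180 cells exposed to compounds for 17 hrs in low-serum medium (0.5% dialyzed FBS).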

[15] = qHTS assay to identify small molecule antagonists of the retinoid acid receptor (RAR) signaling pathway - cell viability counter screen (AID 1159551); note: nearly all actives have a fitted effect of over 35% in size
Method in brief: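 Following overnight attachment, C3RL4 reporter cells received DMSO-dissolved compounds and then retinol (1 uM final). Six hours later at 37 C, ATP content was measured by CellTiter-Glo luminescence.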

[16] = molecular target: Nuclear receptor subfamily 1 group I member 3 (Homo sapiens) (UniProt Q14994); test: qHTS assay to identify small molecule antagonists of the constitutive androstane receptor (CAR) signaling pathway (AID 1224838);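 note: HepG2 cells stably expressing hCAR with CYP2B6 luciferase reporter stimulated by CITCO; nearly all actives have a fitted effect of over 40% in size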
Method in brief: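 Quantitative HTS in double-stable HepG2-CYP2B6-hCAR cells. After 4 h plating, cells get compound (15 concentrations) and CITCO at 50 nM final, incubate 24 h at 37 C, then ONE-Glo luminescence is read.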

[17] = molecular target: Nuclear receptor subfamily 1 group I member 3 (Homo sapiens) (UniProt Q14994); test: qHTS assay to identify small molecule agonists of the constitutive androstane receptor (CAR) signaling pathway (AID 1224839); note: nearly all actives have a fitted effect of over 15% in size; note: potency is the fitted concentration of half-maximal effect
Method in brief: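 Stable hCAR/CYP2B6-2.2kb HepG2 line in DMEM with 10% FBS; compounds (15 concentrations) and 0.75 uM PK11195 final, 24 h at 37 C/5% CO2, then ONE-Glo luminescence after 30 min.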

[18] = qHTS assay to identify small molecule agonists of the retinoic acid receptor (RAR) signaling pathway (AID 1159553); note: potency is the fitted concentration of half-maximal effect
Method in brief: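 Cell line C3RL4, RARE luciferase reporter. Treatment: compounds in DMSO, 6 hr, 37 C, 5% CO2, after overnight plating. Detection: luminescence, 30 min RT after reagent.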

[19] = qHTS assay to identify small molecule antagonists of the estrogen related receptor signaling pathway with the pleiotropic PPARgamma coactivator (PGC) from Tox21 10K library (AID 1224841; call rule not given here; note: potency is the fitted concentration of half-maximal effect)
Method in brief: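 Compound exposure ran 18 hours at 37 C in PGC/ERR cells (2,000/well) that had first rested 6 hours in a 37 C/5% CO2 incubator. Luciferase activity was then detected with One-Glo after a 30-minute room-temperature step.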

Measured: Potency

Sequence of Thyrotropin receptor (Homo sapiens) (P16473 whole entry, looked up): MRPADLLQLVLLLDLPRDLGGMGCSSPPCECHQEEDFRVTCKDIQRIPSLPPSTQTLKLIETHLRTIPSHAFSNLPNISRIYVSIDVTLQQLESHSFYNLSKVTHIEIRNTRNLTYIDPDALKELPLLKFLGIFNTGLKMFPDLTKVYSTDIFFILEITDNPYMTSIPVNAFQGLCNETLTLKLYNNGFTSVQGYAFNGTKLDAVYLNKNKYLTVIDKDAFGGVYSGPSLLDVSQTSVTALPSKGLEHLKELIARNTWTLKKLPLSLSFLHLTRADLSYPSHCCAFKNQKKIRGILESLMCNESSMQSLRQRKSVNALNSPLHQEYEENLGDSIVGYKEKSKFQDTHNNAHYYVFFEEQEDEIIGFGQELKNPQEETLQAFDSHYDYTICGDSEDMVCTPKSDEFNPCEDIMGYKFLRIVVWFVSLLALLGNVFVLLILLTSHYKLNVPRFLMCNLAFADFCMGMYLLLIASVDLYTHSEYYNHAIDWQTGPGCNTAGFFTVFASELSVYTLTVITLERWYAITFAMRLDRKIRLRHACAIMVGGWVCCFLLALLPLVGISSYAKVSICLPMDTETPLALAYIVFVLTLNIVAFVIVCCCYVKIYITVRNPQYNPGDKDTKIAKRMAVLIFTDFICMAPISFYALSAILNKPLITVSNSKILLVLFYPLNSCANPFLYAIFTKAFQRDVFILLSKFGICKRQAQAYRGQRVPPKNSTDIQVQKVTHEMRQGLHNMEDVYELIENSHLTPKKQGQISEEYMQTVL
Sequence of Nuclear receptor subfamily 1 group I member 3 (Homo sapiens) (Q14994 whole entry, looked up): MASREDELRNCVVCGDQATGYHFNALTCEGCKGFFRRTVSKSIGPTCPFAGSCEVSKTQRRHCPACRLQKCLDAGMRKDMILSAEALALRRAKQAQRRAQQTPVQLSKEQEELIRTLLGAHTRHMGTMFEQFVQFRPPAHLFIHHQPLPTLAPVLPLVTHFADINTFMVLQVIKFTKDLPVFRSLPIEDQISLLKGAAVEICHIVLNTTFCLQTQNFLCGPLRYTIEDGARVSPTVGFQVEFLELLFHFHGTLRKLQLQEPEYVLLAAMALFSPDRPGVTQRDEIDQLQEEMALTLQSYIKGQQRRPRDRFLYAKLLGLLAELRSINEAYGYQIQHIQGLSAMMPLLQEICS
Sequence of Luciferin 4-monooxygenase (Photinus pyralis) (P08659 whole entry, looked up): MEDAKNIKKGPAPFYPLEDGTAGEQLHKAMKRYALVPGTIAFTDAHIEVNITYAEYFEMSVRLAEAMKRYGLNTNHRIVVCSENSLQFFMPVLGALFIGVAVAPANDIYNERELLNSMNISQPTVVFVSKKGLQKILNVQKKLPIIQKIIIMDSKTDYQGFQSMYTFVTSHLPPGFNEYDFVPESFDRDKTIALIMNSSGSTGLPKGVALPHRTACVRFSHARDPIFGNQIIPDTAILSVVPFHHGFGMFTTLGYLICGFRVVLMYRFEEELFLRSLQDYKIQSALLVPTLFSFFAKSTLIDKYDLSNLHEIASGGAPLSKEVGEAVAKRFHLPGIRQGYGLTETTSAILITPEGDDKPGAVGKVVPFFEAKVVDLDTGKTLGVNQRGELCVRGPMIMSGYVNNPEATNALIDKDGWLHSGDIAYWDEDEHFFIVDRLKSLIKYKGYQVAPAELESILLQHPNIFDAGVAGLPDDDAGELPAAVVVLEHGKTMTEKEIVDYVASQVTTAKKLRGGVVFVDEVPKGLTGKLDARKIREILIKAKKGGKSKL

c1ccc(-c2ccccn2)nc1
inactive: [1] | [2] | [3] | [4] | [5] | [6] | [7] | [8] | [9] | [10] | [11] | [12] | [13] | [14]

CCCCc1nc2cccnc2n1Cc1ccc(-c2ccccc2-c2nnn[nH]2)cc1
inactive: [1] | [15] | [9] | [16] | [17] | [11] | [13] | [14]

O=C(CS)Nc1ccccc1
inactive: [1] | [15] | [7] | [9] | [10] | [11] | [13] | [14]

CCCCCCOC(=O)NC(=N)c1ccc(NCc2nc3cc(C(=O)N(CCC(=O)OCC)c4ccccn4)ccc3n2C)cc1
active: [1] 10.7 µM | [7] 29.8 µM | [11] 29.8 µM | [19] 16.8 µM | [14] 23.9 µM
inactive: [2] | [18] | [9] | [10] | [16] | [17] | [12]

CN1CCN(C(c2ccccc2)c2ccccc2)CC1
inactive: [1] | [15] | [7] | [9] | [10] | [11] | [13] | [14]

C=CC(=O)OCCOc1ccccc1
inactive: [1] | [18] | [7] | [9] | [10] | [11] | [13]
active: [2] 48.5 µM | [12] 68.5 µM

CCCCC(CC)COC(=O)COc1ccc(Cl)cc1Cl (centres undefined)
inactive: [1] | [2] | [18] | [7] | [9] | [10] | [11] | [13] | [14]

Cc1cc(C(=O)O)ccc1[N+](=O)[O-]
inactive: [1] | [2] | [18] | [7] | [8] | [9] | [10] | [11] | [13] | [14]

CCOc1ccc(O)cc1
inactive: [1] | [2] | [7] | [9] | [10] | [16] | [17] | [11] | [14]

CN(Cc1ccc(C(C)(C)C)cc1)Cc1cccc2ccccc12
inactive: [2] | [18] | [7] | [8] | [9] | [10] | [16] | [17] | [11] | [14]
active: [1] 10.7 µM

CC(CC=O)c1ccccc1 (centres undefined)
inactive: [1] | [2] | [7] | [8] | [9] | [10] | [16] | [17] | [11] | [13] | [14]

COc1ccc(-c2nc3ccc(C4=NNC(=O)CC4C)cc3[nH]2)cc1 (centres undefined)
active: [7] 13.3 µM | [8] 8.71 µM | [17] 3.76 µM | [12] 8.41 µM | [13] 9.44 µM
inactive: [1] | [2] | [9] | [10] | [16] | [19] | [14]

CCCCC(CC)CN1C(=O)C2C3C=CC(C3)C2C1=O (centres undefined)
active: [17] 30.6 µM
inactive: [1] | [15] | [8] | [9] | [10] | [16] | [11] | [19] | [12] | [14]

O=C(O)C1(C(=O)Nc2ccc(Cl)cc2Cl)CC1
inactive: [15] | [2] | [7] | [9] | [10] | [16] | [11] | [14]
active: [18] 6.11 µM | [8] 6.33 µM | [17] 13.7 µM

CC(=O)[O][Al]
inactive: [1] | [7] | [9] | [10] | [11] | [19] | [14]

CN(C)C(=O)NC1(c2ccccc2)CCN(CC[C@@]2(c3ccc(F)c(F)c3)CN(C(=O)c3ccccc3)CCO2)CC1
inactive: [8] | [9] | [10] | [12] | [13] | [14]
active: [1] 45.5 µM

O=C1[C@H]2CCCC[C@H]2C(=O)N1CCCCN1CCN(c2nsc3ccccc23)CC1
inactive: [15] | [2] | [9] | [10] | [16] | [17] | [12] | [14]
active: [7] 29.8 µM

CCOC(=O)C(O)c1ccccc1 (centres undefined)
inactive: [15] | [2] | [18] | [7] | [8] | [9] | [10] | [16] | [17] | [11] | [12] | [13] | [14]

CCCCCCCCCCO[C@@H]1O[C@H](CO)[C@@H](O)[C@H](O)[C@H]1O
inactive: [15] | [2] | [18] | [7] | [8] | [9] | [10] | [16] | [17] | [11] | [14]

O=C(OCCCCCCOC(=O)c1ccccc1)c1ccccc1
inactive: [15] | [2] | [7] | [8] | [9] | [10] | [16] | [17] | [11] | [12] | [14]

O=C(NCC1CN(c2ccc(N3CCOCC3=O)cc2)C(=O)O1)c1ccc(Cl)s1 (centres undefined)
inactive: [15] | [2] | [7] | [8] | [10] | [11] | [12] | [14]
